nsP2pro inh = CHIKV nsP2 protease inhibition, primary qHTS | 31,000 compounds, 1.1% hits | Q8JUX6 | FRET peptide cleavage, nsP2pro, fluorescence 1 h | Potency, µM (doses to about 24.9 µM), for the others: top-dose activity change, negative = inhibition, usual class: inhibitors | AID 1964107; further: nearly all actives have a fitted effect of over 60% in size
Target sequence (Q8JUX6 whole entry, looked up): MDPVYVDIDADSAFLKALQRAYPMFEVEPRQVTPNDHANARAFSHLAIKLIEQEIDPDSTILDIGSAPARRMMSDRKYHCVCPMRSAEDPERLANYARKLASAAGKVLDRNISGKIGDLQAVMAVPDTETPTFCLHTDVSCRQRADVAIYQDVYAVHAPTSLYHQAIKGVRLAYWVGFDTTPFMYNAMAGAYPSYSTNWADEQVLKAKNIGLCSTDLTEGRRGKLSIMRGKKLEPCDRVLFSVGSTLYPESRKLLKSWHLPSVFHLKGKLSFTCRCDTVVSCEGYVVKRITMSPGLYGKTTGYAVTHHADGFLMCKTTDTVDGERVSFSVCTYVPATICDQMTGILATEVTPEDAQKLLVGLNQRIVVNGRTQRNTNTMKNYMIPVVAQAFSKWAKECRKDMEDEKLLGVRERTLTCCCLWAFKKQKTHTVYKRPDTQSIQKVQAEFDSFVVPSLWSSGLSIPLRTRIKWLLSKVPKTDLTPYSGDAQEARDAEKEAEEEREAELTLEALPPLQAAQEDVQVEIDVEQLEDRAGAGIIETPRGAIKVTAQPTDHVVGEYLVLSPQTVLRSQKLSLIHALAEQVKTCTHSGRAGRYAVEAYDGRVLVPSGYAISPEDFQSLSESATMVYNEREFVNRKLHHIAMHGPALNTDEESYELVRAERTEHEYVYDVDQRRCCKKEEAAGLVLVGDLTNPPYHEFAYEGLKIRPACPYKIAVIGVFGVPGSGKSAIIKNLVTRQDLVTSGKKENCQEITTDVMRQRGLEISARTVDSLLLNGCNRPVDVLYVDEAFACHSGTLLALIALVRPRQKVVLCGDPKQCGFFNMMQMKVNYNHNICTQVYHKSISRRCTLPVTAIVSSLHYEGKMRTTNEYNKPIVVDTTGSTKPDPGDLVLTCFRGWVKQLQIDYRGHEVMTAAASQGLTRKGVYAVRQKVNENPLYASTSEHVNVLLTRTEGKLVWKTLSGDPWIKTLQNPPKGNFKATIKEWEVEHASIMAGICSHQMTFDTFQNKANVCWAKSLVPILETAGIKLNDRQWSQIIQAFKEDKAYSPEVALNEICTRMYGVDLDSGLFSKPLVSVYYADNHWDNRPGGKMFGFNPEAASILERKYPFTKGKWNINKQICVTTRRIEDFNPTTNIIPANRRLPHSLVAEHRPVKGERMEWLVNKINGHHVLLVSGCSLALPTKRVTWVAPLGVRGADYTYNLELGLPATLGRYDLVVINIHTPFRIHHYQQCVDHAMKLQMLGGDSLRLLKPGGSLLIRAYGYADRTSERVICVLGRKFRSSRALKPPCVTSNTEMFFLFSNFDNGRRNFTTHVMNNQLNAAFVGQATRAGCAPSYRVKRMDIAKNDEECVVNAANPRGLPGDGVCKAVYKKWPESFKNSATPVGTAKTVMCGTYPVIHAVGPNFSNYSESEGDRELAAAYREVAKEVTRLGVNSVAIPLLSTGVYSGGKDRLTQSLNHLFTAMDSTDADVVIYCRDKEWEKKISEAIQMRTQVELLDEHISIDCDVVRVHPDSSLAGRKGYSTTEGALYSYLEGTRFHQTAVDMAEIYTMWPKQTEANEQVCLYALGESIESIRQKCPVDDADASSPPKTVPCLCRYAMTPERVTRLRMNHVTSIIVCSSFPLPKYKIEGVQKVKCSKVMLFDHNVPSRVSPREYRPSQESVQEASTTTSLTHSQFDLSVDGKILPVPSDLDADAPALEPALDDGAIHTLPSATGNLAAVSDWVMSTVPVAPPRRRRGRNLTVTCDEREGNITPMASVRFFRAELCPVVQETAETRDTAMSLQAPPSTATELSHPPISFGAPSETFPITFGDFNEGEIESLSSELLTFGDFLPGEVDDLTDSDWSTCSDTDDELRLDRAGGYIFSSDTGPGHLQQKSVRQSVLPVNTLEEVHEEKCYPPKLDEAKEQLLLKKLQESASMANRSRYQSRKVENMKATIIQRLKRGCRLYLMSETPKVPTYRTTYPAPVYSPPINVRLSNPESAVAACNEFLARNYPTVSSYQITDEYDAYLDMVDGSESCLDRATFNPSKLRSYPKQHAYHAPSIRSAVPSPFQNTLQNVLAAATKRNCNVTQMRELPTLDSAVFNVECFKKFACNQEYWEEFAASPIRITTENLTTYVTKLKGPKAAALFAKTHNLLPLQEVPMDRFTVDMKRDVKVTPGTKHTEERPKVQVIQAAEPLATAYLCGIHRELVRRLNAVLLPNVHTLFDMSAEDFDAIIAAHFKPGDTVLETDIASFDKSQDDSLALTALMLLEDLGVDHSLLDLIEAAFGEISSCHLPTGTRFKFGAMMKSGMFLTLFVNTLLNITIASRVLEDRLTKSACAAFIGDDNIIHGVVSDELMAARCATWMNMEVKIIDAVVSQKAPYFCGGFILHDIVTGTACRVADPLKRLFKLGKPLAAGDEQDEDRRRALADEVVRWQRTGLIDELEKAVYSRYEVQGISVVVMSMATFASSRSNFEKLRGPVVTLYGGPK
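FRET cleavage of 2.5 uM peptide 2 by 150 nM CHIKV protease domain at pH 8.0 (Tris, Tween 20). Compounds at 7 concentrations (up to 25 uM) preincubated 15 min. Fluorescence read after 1 h at room temperature.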
CHIKV nsP2 cell = cell-based CHIKV nsP2 protease inhibition, secondary; shares compounds with nsP2pro inh; cell-based CHIKV nsP2 protease reporter assay; Potency, µM (top dose mostly 51.1 µM), inactives show at the top dose activity change, negative = inhibition, actives largely listed as inhibitors; 450 compounds, 10% hits; further: nearly all actives have a fitted effect of over 70% in size
NSP2 full ctr = full-length CHIKV NSP2 protease inhibition, selectivity. shares compounds with nsP2pro inh. Potency, µM (highest dose often 50.7 µM), for inactives: top-dose activity change, negative = inhibition, hits mostly inhibitors. AID 1964101. 410 compounds, 39% hits. Full-length CHIKV NSP2 protease enzymatic counterscreen; further: nearly all actives have a fitted effect of over 65% in size
Furin counter = selectivity counter-screen for CHIKV nsP2 protease inhibitors: human furin | shares compounds with nsP2pro inh | Recombinant human furin enzymatic counterscreen, fluorogenic substrate | Potency, µM (series often up to 50.6 µM), for inactives: at the top dose activity change, negative = inhibition, usual class: inhibitors | 410 compounds, 6% hits | AID 1964102
NS23 peptide cs = blocks CHIKV nsP2 protease cleavage of endogenous NS2/3 peptide; shares compounds with nsP2pro inh; Purified CHIKV nsP2 protease, endogenous NS2/3 peptide cleavage; Potency, µM (doses to about 51 µM), for inactives: at the highest dose activity change, negative = inhibition, most hits filed as inhibitors; 410 compounds, 34% hits; AID 1964103; further: nearly all actives have a fitted effect of over 55% in size
Papain cs = inhibits papain in a CHIKV nsP2 protease selectivity counterscreen; shares compounds with nsP2pro inh; purified papain protease activity, enzymatic inhibition; Potency, µM (doses to about 51 µM), inactives show at the top dose activity change, negative = inhibition, most hits filed as inhibitors; 410 compounds, 5% hits; AID 1964104
nsP2pro confirm = CHIKV nsP2 protease inhibition, confirmatory qHTS | Potency, µM (titrated, usually from 25.5 µM), inactives show top-dose activity change, negative = inhibition, most hits filed as inhibitors | shares compounds with nsP2pro inh | 410 compounds, 43% hits | CHIKV nsP2 protease enzymatic activity, qHTS; further: nearly all actives have a fitted effect of over 75% in size
HCV NS3 counter = inhibits HCV NS3/4A protease in an nsP2pro selectivity counterscreen; 410 compounds, 20% hits; HCV NS3/4A protease biochemical counterscreen; Potency, µM (series often up to 50.9 µM), usual class: inhibitors; shares compounds with nsP2pro inh; AID 1964106; further: nearly all actives have a fitted effect of over 55% in size
* = called active by the depositor; i = inactive; ? = inconclusive; . = no result given; ! = a repeat was not active; [ ] = dose if it differs, or a comment. This is one part of a sample in which hits are shown more often than they occur. The call rests on the fitted dose curve. On the % scale 0 is the no-effect control and ±100 the full control effect; potency means the concentration at half of the fitted maximal effect.

SMILES	nsP2pro inh	others
Cn1nnnc1Sc1ncnc2scc(-c3cccc(Br)c3)c12	4%
COc1ccc(C(=O)n2nc(-c3ccc(Cl)cc3)nc2NCc2ccco2)cc1	-14%
CCN1CCN(c2nnc(-n3cccc3C(=O)NCc3ccccc3OC)s2)CC1	-29%
c1cncc(-c2ccc3ncnc(NCc4cccs4)c3c2)c1	i
O=C1c2ccccc2C(=O)N1c1cccnc1	i
CCOc1ccc(OCC(=O)NCCS(=O)(=O)N2CCN(c3cccc(Cl)c3)CC2)cc1	-5%
Cc1nc(-c2ccccc2Br)cc([C@H]2CN3CC[C@H]2C[C@@H]3CNC(=O)NC2CCCCC2)n1	5µM*	CHIKV nsP2 cell=-3%;NSP2 full ctr=?;Furin counter=?;NS23 peptide cs=16µM*;Papain cs=0%;nsP2pro confirm=8µM*;HCV NS3 counter=13µM*
Cc1cccc(C(=O)Nc2cc3c(cc2N2CCCCC2)n(C)c(=O)n3C)c1	-9%
O=C(O)C1=NOC2CN(Cc3cscn3)CC12 (stereo not drawn)	-12%[39.2 µM]
CC(=O)NCC(=O)N1[C@@H]2CC[C@H]1c1ccc(Nc3ncc(C(F)(F)F)c(NC4CCC4)n3)cc12	.	CHIKV nsP2 cell=-31%;NSP2 full ctr=?;Furin counter=-8%;NS23 peptide cs=-13%;Papain cs=?;nsP2pro confirm=?;HCV NS3 counter=i
O=C(Nc1ccc(Cl)cc1)C1CCCN(C(=O)c2cccc(-c3ccco3)c2)C1 (stereo not drawn)	7µM*	CHIKV nsP2 cell=?;NSP2 full ctr=-19%;Furin counter=-8%;NS23 peptide cs=-24%;Papain cs=-16%;nsP2pro confirm=?;HCV NS3 counter=i
COCCN[C@H]1[C@@H]2OC[C@@H](O2)[C@@H](NC(=O)Nc2ccc(OC)cc2)[C@@H]1O	-8%[39.2 µM]
NCCc1noc(-c2ccccc2)n1	-11%
Cc1cccc(-c2noc([C@@H]3Cc4nc[nH]c4CN3C(=O)c3ccc(-c4ccccc4)cc3)n2)c1	i
COC(=O)C1=C(C)NC(C)=C(C(=O)OC(C)C)C1c1cccc2nonc12 (stereo not drawn)	-2%
O=C(O)C(c1ccc2c(c1)OCCO2)N1CCCN(c2ncccn2)CC1 (stereo not drawn)	-4%
O=C(Nc1cccc(Cl)c1)c1cc(-c2ccc[nH]2)n[nH]1	11%
COc1ccc(OC)c(-c2nnc3n2N=C(c2ccccc2OC)CS3)c1	i
CCCCc1ccc(NS(=O)(=O)c2ccc(F)cc2)cc1	-9%
O=C(O)c1ccc2c(c1)C(=O)N([C@H](Cc1ccc(O)cc1)C(=O)O)C2=O	0%
O=C(NCC(F)(F)F)c1cc(C2CCN(C(=O)c3cc(-c4ccco4)[nH]n3)CC2)[nH]n1	1.1µM*	CHIKV nsP2 cell=-12%
C/C(=C(\CCOP(=O)(O)O)SC(=O)c1ccccc1)N(C=O)Cc1cnc(C)nc1N	-8%[2.68 µM]
COC1(C[S@@](=O)c2ccccc2)CCN(CCc2c[nH]c3ccc(F)cc23)CC1	?	CHIKV nsP2 cell=49%;NSP2 full ctr=-9%;Furin counter=-2%;NS23 peptide cs=-18%;Papain cs=0%;nsP2pro confirm=-18%;HCV NS3 counter=i
Cn1cc(-c2cnc(Nc3cccnc3)c3c2CCO3)cn1	8.9µM*
CC(N)Cc1c[nH]c2ccccc12 (stereo not drawn)	-12%
SMILES	nsP2pro inh	others
Cc1nnc(-c2cnn(C)c2N)n1CCCc1ccccc1	1%
COc1ccc(-c2ncc(CN3CCCC4(C3)CN(C)C(=O)O4)cn2)cc1 (stereo not drawn)	-8%
CCc1ccc(NCc2cccn2-c2nnc(N3CCCCCC3)s2)cc1	?	CHIKV nsP2 cell=?
O=S(=O)(Nc1cccc2cccnc12)c1ccccc1	i
O=C1CC(c2c(F)cccc2Cl)c2c(ccc3ccccc23)N1 (stereo not drawn)	-15%
Nc1nc2c(s1)C(c1ccccc1Cl)CC(=O)N2 (stereo not drawn)	10µM*!	CHIKV nsP2 cell=-40%;NSP2 full ctr=1.6µM*;Furin counter=-5%;NS23 peptide cs=3.7µM*;Papain cs=9%;nsP2pro confirm=4µM*;HCV NS3 counter=i
Cc1ccc(-c2cc3n(n2)CCCN(C(=O)CCc2cc(Cl)no2)C3)o1	8.9µM*	CHIKV nsP2 cell=15%;NSP2 full ctr=-17%;Furin counter=1%;NS23 peptide cs=?;Papain cs=-4%;nsP2pro confirm=?;HCV NS3 counter=i
C/C=C/C=C/C=C/C(=O)OC1C=C2C(O)OC(=O)[C@]2(O)[C@@]2(C)CCCC(C)(C)[C@H]12 (stereo partly drawn)	17%[10 µM]
CCSc1ncc(Cl)c(C(=O)N(Cc2ccccc2)Cc2ccco2)n1	-17%
CC(C)c1ccc(S(=O)(=O)c2cnc(SCC(=O)Nc3ccc4c(c3)OCCO4)[nH]c2=O)cc1	4µM*	CHIKV nsP2 cell=?;NSP2 full ctr=-14%;Furin counter=-8%;NS23 peptide cs=208%;Papain cs=?;nsP2pro confirm=65%;HCV NS3 counter=i
Cc1ccc2nc(NC(=O)c3cccn(Cc4ccccc4F)c3=O)sc2c1	-13%
CCOC(=O)Cn1cccc1-c1nc(-c2ccc(OC)cc2)c(-c2ccc(OC)cc2)s1	6.2µM*	CHIKV nsP2 cell=-5%;NSP2 full ctr=?;Furin counter=-10%;NS23 peptide cs=-3%;Papain cs=7%;nsP2pro confirm=10%;HCV NS3 counter=i
CN(C)c1nc(-c2ccccc2)nc2c1CCN(C(=O)C1CCOC1)C2 (stereo not drawn)	-18%
Nc1nc(CCC(=O)N[C@@H]2COCC[C@H]2Oc2ccc(CO)cc2)cs1	-15%
O=C(COc1ccccc1CNc1ccc(Cl)cc1)Nc1ccc(F)cc1	40%
Cc1ccc(C(=O)Nc2cccc(C(F)(F)F)c2)cc1-c1ccc2nc(NCCN3CCOCC3)ncc2c1	106%
CC(C)CCNC(=O)[C@H](CC(C)C)NC(=O)[C@H]1O[C@@H]1C(=O)O	-10%
Cc1nnc(NC(=O)CSc2nccn2-c2ccc(Cl)cc2)s1	-18%
Cc1ccc(NC(=O)N2C[C@@H]3C[C@H](C2)c2c(-c4cccs4)ccc(=O)n2C3)cc1	-2%[39.2 µM]
CCNC(=O)N[C@@H]1C=C[C@@H](c2c(C)nn(-c3ccc(C(C)C)cc3)c2C)C1	-4%[39.2 µM]
Cc1oc2ccn(C)c(=O)c2c1C(=O)NCc1cc(F)ccc1F	i
CCOC(=O)c1cccc(NC(=O)c2oc3c(c2C)-c2[nH]ncc2CC3)c1	-18%
O=C1c2ccccc2NC(c2ccc(-c3ccc(F)cc3)o2)N1O (stereo not drawn)	-4%
